Screens as filed in PubChem BioAssay.
Most compounds without a hit are left out; they make up all but 3.9% or so of the library.
GALK inh = inhibitors of human galactokinase. AID 1868. Potency, µM (titrated, usually from 57.5 µM), without a hit: at the top dose activity change, negative = inhibition, usual class: inhibitors. hit rate 0.007% among 270,000. Purified GALK, Kinase-Glo residual ATP luminescence. P51570; further: potency means the concentration at half of the fitted maximal effect; on the % scale 0 is the no-effect control and ±100 the full control effect
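The enzyme phosphorylates galactose (100 uM) using ATP (35 uM); inhibition is detected as higher residual ATP, quantified by bioluminescence after 1 h reaction at room temperature, pH 8.0.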
Eya2 inh = inhibitors of human Eya2 phosphatase activity; Potency, µM (top dose mostly 76.9 µM), for the others: at the highest dose activity, negative = inhibition, hits mostly inhibitors; O00167; hit rate 0.006% among 330,000; recombinant Eya2, OMFP fluorescence dephosphorylation (OMFP is methylfluorescein phosphate); further: potency means the concentration at half of the fitted maximal effect; on the % scale 0 is the no-effect control and ±100 the full control effect
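Eya2 protein (added as 0.2 uM solution) was preincubated with compound for 10 min at ambient temperature in 50 mM HEPES pH 7.5, 50 mM NaCl, 5 uM MgCl2, 0.05% BSA, 1 mM DTT. OMFP (added at 50 uM) then reacted 10 min; fluorescence read at 485/525 nm.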
D1 agonist = activates the human D1 dopamine receptor; AID 504660; hit rate 1% among 360,000; P21728; HEK293 T-REx D1 cells, calcium flux, agonist mode; activation, % at 2 µM; in the data active means activation above about 30%; further: 0% is about no effect
Target sequence (P21728 whole entry, looked up): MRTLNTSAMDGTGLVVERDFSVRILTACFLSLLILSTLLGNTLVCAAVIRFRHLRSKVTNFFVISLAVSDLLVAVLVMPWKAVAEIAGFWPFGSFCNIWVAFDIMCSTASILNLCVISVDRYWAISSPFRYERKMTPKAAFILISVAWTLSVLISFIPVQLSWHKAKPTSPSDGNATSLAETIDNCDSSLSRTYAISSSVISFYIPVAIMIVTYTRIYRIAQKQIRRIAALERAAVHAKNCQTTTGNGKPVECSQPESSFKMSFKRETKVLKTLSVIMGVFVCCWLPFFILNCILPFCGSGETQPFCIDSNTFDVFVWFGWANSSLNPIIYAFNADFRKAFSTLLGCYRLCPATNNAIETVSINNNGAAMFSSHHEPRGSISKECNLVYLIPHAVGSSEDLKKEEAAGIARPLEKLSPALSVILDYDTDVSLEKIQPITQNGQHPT
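Inducible HEK293 T-REx D1 cells, force-coupled to calcium signalling, were plated at 4000 cells/well with tetracycline and held overnight at 30 C. After no-wash calcium dye loading, compound-evoked calcium rise over 180 s flagged agonists.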
USP2a block = blocks human ubiquitin-specific protease USP2a; O75604; USP2 core, Ub-CHOP2 coupled fluorogenic reporter, 485/531; Potency, µM (doses to about 38.3 µM), without a hit: top-dose activity change, negative = inhibition, hits mostly inhibitors; hit rate 0.01% among 330,000; AID 463254;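 further: potency means the concentration at half of the fitted maximal effect; plate controls were DMSO wells for no effect and full inhibition by NEM control for full effect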
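Deubiquitinase activity read as fluorescence (485/531 nm) after Ub-CHOP2 cleavage activates the enterokinase reporter on its substrate; USP2 core 10nM, Ub-CHOP2 and substrate 25nM each, 30min compound preincubation then 60min RT; data normalized to NEM, curves fitted.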
D1 antag = blocks dopamine activation of the human D1 receptor; hit rate 3.2% among 360,000; activity change, negative = inhibition, % at 10 µM; P21728; AID 504652; HEK293 TREx D1 cells, calcium flux, dopamine EC80; stronger effect = lower value; in the data active means activity change below about -30%; further: on the % scale 0 is the no-effect control and ±100 the full control effect
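Inducible Hek293 Trex D1 cells (tetracycline, overnight, 30 C). Calcium dye 30–90 min RT. Antagonist mode: EC80 dopamine added after 180 s compound read.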
D1 PAM = potentiators of human D1 dopamine receptor; hit rate 0.036% among 360,000; potentiation, % at 10 µM; HEK293 TREx D1 cells, calcium flux, dopamine EC20 potentiation; in the data active means potentiation above about 30%; further: 0% is about no effect
Active calls of the source: *; ? = inconclusive; · = no result given. Unless noted, the call rests on the fitted dose curve; in most records, active means well fitted inhibition curve with a large enough effect; inconclusive means small, poorly fitted or top-dose-only effect, or effect the other way; inactive means flat fitted curve, though single readings scatter.

SMILES	GALK inh	Eya2 inh	D1 agonist	USP2a block	D1 antag	D1 PAM
COC(=O)c1ccc(NC(=O)CSc2ccccc2)cc1	0%	7%	2	2%	-75*	-4
CC(/C=N/NC(=O)c1n[nH]c2c1CCC2)=C\c1ccccc1	-3%	-26%	4	0%	-79*	-1
CCOc1ccc(C(C)NC(=O)Nc2ccc(F)cc2F)cc1 (configuration not stated)	4%	9%	12	1%	-77*	-1
O=C(O)c1cc(O)c2c(c1)[C@H]([C@H]1c3cc(C(=O)O)cc(O)c3C(=O)c3c(O[C@@H]4O[C@H](CO)[C@@H](O)[C@H](O)[C@H]4O)cccc31)c1cccc(OC3O[C@H](CO)[C@@H](O)[C@H](O)[C@H]3O)c1C2=O (some centres not stated)	·	-25%	-2	?	6	-1
O=C(NCc1cccnc1)Nc1cccc(Cl)c1Cl	-2%	7%	4	-1%	-30*	-8
CC1=C(C(=O)Nc2ccccc2C)C(c2cccnc2)n2nc(SCc3ccccc3)nc2N1 (configuration not stated)	·	·	3	·	-38*	-5
O=C(OC[C@H]1O[C@@H](OC(=O)c2cc(O)c(O)c(OC(=O)c3cc(O)c(O)c(O)c3)c2)[C@H](OC(=O)c2cc(O)c(O)c(OC(=O)c3cc(O)c(O)c(O)c3)c2)[C@@H](OC(=O)c2cc(O)c(O)c(OC(=O)c3cc(O)c(O)c(O)c3)c2)[C@@H]1OC(=O)c1cc(O)c(O)c(OC(=O)c2cc(O)c(O)c(O)c2)c1)c1cc(O)c(O)c(OC(=O)c2cc(O)c(O)c(O)c2)c1	·	2%	1	5µM*	-9	-3
O=C(O)CN1C(=O)/C(=C\c2cn(CC(=O)N3CCOCC3)c3ccccc23)SC1=S	-1%	23%	32*	11%	-4	-7
Cn1cnnc1Sc1ccc(C(=O)OCC(=O)NCC(F)(F)F)cc1[N+](=O)[O-]	10%	11%	0	0%	-8	-3
O=C(NCCc1ccc2c(c1)OCCO2)c1cc(S(=O)(=O)N2CCCC2)ccc1Cl	·	48%	16	0%	-32*	-6
CCCCNc1nc2sc3c(c2c(=O)n1-c1cccc(Cl)c1)CCN(C)C3	-1%	15%	3	11%	-39*	-5
COc1cccc(C2=CC(c3ccccc3F)n3ncc(C(=O)Nc4ccc(F)cc4)c3N2)c1 (configuration not stated)	·	·	5	·	-11	1
O=C(Nc1cc(-c2nc3ccccc3o2)ccc1Cl)c1sc2c([N+](=O)[O-])cccc2c1Cl	·	·	1	·	16	2
C=CCC(NCc1ccccc1)c1ccco1 (configuration not stated)	8%	·	1	·	-57*	-13
CC1=CC(c2ccccc2)n2nc(N3C(=O)c4ccccc4C3=O)nc2N1 (configuration not stated)	0%	14%	-2	-2%	-5	2
COc1ccccc1NC(=S)NNC(=O)c1ccccc1Br	1%	1%	1	0%	-80*	-9
Cc1cc2c(s1)c1cnn(Cc3cc(F)cc(F)c3F)c(=O)c1n2C	·	·	-1	·	-4	11
COCc1cc(C)nc2c1C(=O)NC(c1ccc(C)cc1)N2Cc1ccccc1 (configuration not stated)	·	·	3	·	3	3
S=c1[nH]nc(Cc2sc(-c3ccccc3)nc2-c2ccccc2)o1	28µM*	4%	1	0%	-9	-3
CCc1c(C)sc2c1CCN(C(=O)Nc1cc(Cl)c(OC)cc1OC)C2c1ccccc1 (configuration not stated)	·	·	1	·	-12	0
CCOC(=O)C1CCN(C(=O)c2cc3ccc4ccc(C)[nH]c4c3n2)CC1	·	·	1	·	-1	0
Cc1ccc(NC(=O)CN(C)S(=O)(=O)c2cccc3nsnc23)c(C)c1	·	·	-1	·	-11	2
O=C(NNC(=O)C1CCN(C(=O)Nc2ccccc2)CC1)c1ccc(F)cc1	·	14%	1	0%	6	-2
CCOc1ccc(C(=O)/C=C/c2cc(OC)c(OC)c(OC)c2)cc1	2%	-12%	1	4%	-49*	-3
Cc1ccc(OCC(=O)Nc2nnc(S(=O)(=O)N3CCc4ccccc43)s2)cc1	·	·	1	·	-11	-3
SMILES	GALK inh	Eya2 inh	D1 agonist	USP2a block	D1 antag	D1 PAM
CCCSCCCNC(=O)c1ccc2c(c1)nc1n2CCCCC1	·	·	-1	·	-17	-4
CC(=O)NC/C(C)=N\Nc1ccc([N+](=O)[O-])cc1	-3%	-2%	35*	-1%	1	-4
Cc1ccc(Cl)cc1N1CCN(CCCNC(=O)Cn2ncc3c([nH]c4ccccc43)c2=O)CC1	·	·	1	·	-13	-2
NC(=S)Cc1ccc(Cl)cc1Cl	-3%	-3%	3	-3%	2	-7
COc1ccc(CCNC(=O)C(=O)NCC(c2cccs2)S(=O)(=O)c2ccc(F)cc2)cc1 (configuration not stated)	·	·	16	·	·	-1
O=C(Cc1ccccc1)NNc1ccc2ccccc2c1	12%	-10%	1	2%	-49*	10
COc1ccc(N(CC(=O)NC2CCCCC2)C(=O)CCC(=O)Nc2nc(C)cs2)cc1OC	6%	-1%	0	3%	-45*	1
CCn1c(C)cc(/C=C2\SC(=O)N(CC(=O)Nc3ccc(C)c(C)c3)C2=O)c1C	·	-7%	0	2%	-38*	-2
O=C(COC(=O)c1cccc(S(=O)(=O)N2CCN(c3ccccc3)CC2)c1)NCC1CCCO1 (configuration not stated)	2%	11%	3	-1%	-34*	-4
COc1cccc(N2CCN(C3=NS(=O)(=O)C(c4ccc(C)cc4)=C3C)CC2)c1	·	·	0	·	1	-1
CC(=O)Nc1ccc(/C=N/N2C(=O)NC(C)(c3ccc(OC(F)F)cc3)C2=O)cc1 (configuration not stated)	-1%	0%	96*	9%	-50*	-12
Cc1nn(CC(=O)OCC(=O)c2ccc(OC(F)F)cc2)c(C)c1[N+](=O)[O-]	·	-3%	-2	0%	-31*	4
Cc1nc2c(C(=O)NCCCN(CC(C)C)CC(C)C)cnn2c(C)c1Cc1c(F)cccc1Cl	·	·	-2	·	1	6
COc1cc([N+](=O)[O-])ccc1NC(=O)/C=C\C(=O)O	-2%	18%	2	-1%	8	-1
COc1ccc(-c2cc3ncc(C)n3c(Nc3ncccc3C(N)=O)n2)cc1OC	·	2%	·	·	·	·
CN(C)S(=O)(=O)c1ccc(Cl)c(NC(=O)CN2CCN(Cc3ccc4c(c3)OCO4)CC2)c1	12%	-12%	10	-1%	-58*	0
O=C(C1CC1)N1CCc2cc(S(=O)(=O)N3CCOCC3)ccc21	-5%	11%	0	1%	1	6
CCOc1ccc(NC(=S)N=Nc2c(O)[nH]c3ccccc23)cc1	2%	9%	0	-9%	-6	-9
O=C(NCCc1ccc(F)cc1)Nc1ccc([N+](=O)[O-])cc1	-5%	-19%	13	3%	-49*	-17
COc1cccc(-n2cc(C(=O)NCCc3cccc(C)c3)c3ccccc3c2=O)c1	·	·	-1	·	3	-3
Cc1ccc(OCC(O)CN2CCN(Cc3ccc4c(c3)OCO4)CC2)cc1C (configuration not stated)	0%	0%	14	-3%	-7	-3
O=C(NC(=S)Nc1nc(-c2ccccc2)cs1)c1cncc(Br)c1	·	-3%	37*	-2%	1	6
CCN(CC)c1ccc(NC(=O)c2sc3nc(-c4ccccc4)cn3c2C)cc1	·	·	4	·	-11	-3
